PubChem BioAssay AID504577 (NMMLSC, 2011)
In all, about 350,000 compounds went through this assay and about 1,300 (0.37%) were called active. What follows is part of a selection rich in actives, with near analogues and random picks from the rest. A number with no mark means an inactive call. Cut-off read from the data, not from the text of the source: active = response mostly above about 7.3% (no sharp cut-off); inactive = mostly below about 5.4%.

Assay: yeast vacuolar ATPase proton transport modulators – pHLuorin cytosolic pH fluorescence, primary screen (AID 504577); note: actives read high
Settings: S. cerevisiae, at 10 µM, stronger effect = higher value
For `O=C(COC(=O)Cc1ccccc1)Nc1ccc(F)cc1`, the response was -1.24%.
With `CC(=O)N(C1=NCCCS1)c1ccccc1F` the response was 0.19%.
With `O=C1NC(=O)N(c2ccc(F)cc2)C(=O)/C1=C/c1ccc2c(c1)CCCN2Cc1ccccc1` the response was 1.07%.
For `Cc1c(C(=O)O)cccc1-n1c(C)cc(/C=C2\C(=O)NC(=O)N(c3ccc4c(c3)OCO4)C2=O)c1C`, the response was -0.49%.
In the case of `N=c1ccccn1Cc1ccccc1`, the response is reported as -1.95%.
With `COc1ccc(Br)cc1CNCCc1cccc(Cl)c1` the response was 1.48%.
`CCN(CC)C(=O)c1ccc(NC(=O)c2sccc2-c2ccccc2)cc1` showed a response of -3.45%.
In the case of `Cc1ccc(-n2c(C)cc(/C=C3\C(=O)NC(=O)N(C)C3=O)c2C)cc1C`, the response is reported as -0.72%.
Compound `COc1ccc(N2C(=O)/C(=C/c3ccco3)C(=O)NC2=S)cc1` has a response of 8.65%.
In the case of `COc1cccc(N2C(=O)NC(=O)/C(=C\c3ccc([N+](=O)[O-])s3)C2=O)c1`, the response is reported as 125% (active).
In the case of `CN1CCC[C@@H]1CCO[C@](C)(c1ccccc1)c1ccc(Cl)cc1`, the response is reported as -5.35%.
In the case of `Cc1ccccc1N1C(=O)NC(=O)/C(=C\c2cc(C)n(C)c2C)C1=O`, the response is reported as 13.8% (active).
In the case of `CC12CCC(O)CC1CCC1C2CCC2(C)C(C(=O)CC(O)C(F)(F)F)CCC12` (stereo not given), the response is reported as 5.09%.
Work on `CNC(=O)N(C)c1nnc(C(C)(C)C)s1` yielded a response of 2.46%.
Work on `Cc1nc2nc(C)c(CCC(=O)N3CCC4(CC3)OCCO4)c(C)n2n1` yielded a response of -4.03%.
`CCCC(C)n1[nH]c(=O)c2c1NC(=O)CSC2c1ccc(OC)c(OC)c1` (stereo not given) gave a response of 1.43%.
In the case of `O=C1NC(=O)N(c2ccccc2)C(=O)/C1=C/c1ccc([N+](=O)[O-])s1`, the response is reported as 102% (active).
With `CC(=O)Nc1ccc(C(=O)C(Cc2ccccc2)N(C)C)cc1` (stereo not given) the response was 8.72% (active).
With `O=c1[nH]c(CN2CC=C(c3ccccc3)CC2)nc2scc(-c3cccs3)c12` the response was -2.27%.
Compound `CCOC(=O)C(O)(c1ccc(N=Cc2ccccc2O)c(C)c1)C(F)(F)F` (stereo not given) has a response of -2.77%.
